# Screens from PubChem BioAssay.
# Only some compounds are listed: those with a hit (about 2.8% of all), similar ones and a draw of the others.
# POLK inh – DNA polymerase kappa (human) inhibition. Q9UBT6. purified Pol kappa, fluorescent DNA synthesis assay, 10 min. 400,000 compounds, 0.53% hits. Potency, µM (titrated, usually from 107 µM), for the others: top-dose activity, negative = inhibition, most hits filed as inhibitors; note: potency is the fitted concentration of half-maximal effect; % is set by controls: 0 for no effect and ±100 for the full control effect
#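 First, compounds were pin-transferred onto 10 nM Pol kappa. After 15 min at room temperature, substrate was added to 50 nM final. Fluorescence was then measured kinetically at 0 and 10 min.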
# POLH inh – blocks human DNA polymerase eta activity. Potency, µM (series often up to 114 µM), for inactives: top-dose activity change, negative = inhibition, most hits filed as inhibitors. Q9Y253. AID 588591. 390,000 compounds, 1.2% hits. recombinant Pol eta, fluorescent DNA replication assay; note: potency is the fitted concentration of half-maximal effect; % is set by controls: 0 for no effect and ±100 for the full control effect
#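 Fluorescent replication assay: 50 nM final substrate added after a 15 min room-temperature compound preincubation with 10 nM enzyme. Signal taken at 0 min and again at 10 min.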
# Pol iota inh – inhibitors of human DNA polymerase iota; Q9UNA4; Pol iota fluorescent replication assay, 10 min; Potency, µM (titrated, usually from 115 µM), without a hit: at the highest dose activity, negative = inhibition, actives largely listed as inhibitors; 390,000 compounds, 1% hits; AID 588590; note: potency is the fitted concentration of half-maximal effect
# Target sequence (Q9UNA4 whole entry, looked up): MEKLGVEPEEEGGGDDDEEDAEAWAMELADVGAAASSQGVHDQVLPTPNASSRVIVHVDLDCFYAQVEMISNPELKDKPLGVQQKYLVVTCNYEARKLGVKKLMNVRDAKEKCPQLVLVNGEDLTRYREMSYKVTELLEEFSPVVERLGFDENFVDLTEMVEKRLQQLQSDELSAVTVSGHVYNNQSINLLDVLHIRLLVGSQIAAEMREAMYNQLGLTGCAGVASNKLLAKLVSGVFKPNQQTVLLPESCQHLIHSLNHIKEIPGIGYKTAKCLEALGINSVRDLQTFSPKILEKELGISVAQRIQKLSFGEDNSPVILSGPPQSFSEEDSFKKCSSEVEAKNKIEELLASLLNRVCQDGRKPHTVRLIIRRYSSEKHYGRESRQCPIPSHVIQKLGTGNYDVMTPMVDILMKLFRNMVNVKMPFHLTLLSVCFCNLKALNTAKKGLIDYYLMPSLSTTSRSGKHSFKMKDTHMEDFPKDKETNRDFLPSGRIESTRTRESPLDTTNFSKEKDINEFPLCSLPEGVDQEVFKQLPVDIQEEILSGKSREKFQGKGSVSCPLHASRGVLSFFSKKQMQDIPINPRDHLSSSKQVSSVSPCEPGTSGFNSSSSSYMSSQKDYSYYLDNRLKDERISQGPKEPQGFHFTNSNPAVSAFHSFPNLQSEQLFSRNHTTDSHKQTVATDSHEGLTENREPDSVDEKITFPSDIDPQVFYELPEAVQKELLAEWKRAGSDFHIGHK
#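 Pol iota at 10 nM preincubated 15 min with compounds at room temperature; reaction started with fluorescent substrate, 50 nM final. Fluorescence read kinetically at 0 and 10 min; buffer-only wells as negative control.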
# Pol beta inh – DNA polymerase beta (human) inhibition; Potency, µM (top dose mostly 114 µM), for inactives: at the highest dose activity change, negative = inhibition, most hits filed as inhibitors; 340,000 compounds, 1.3% hits; Pol beta primer extension/strand displacement, fluorescence kinetic; P06746; AID 485314; note: potency is the fitted concentration of half-maximal effect; % is set by controls: 0 for no effect and ±100 for the full control effect
#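 Pol beta (10 nM) was preincubated with compound for 15 min at room temperature. The reaction was then started with 50 nM substrate and read immediately and after a further 10 min at room temperature.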
# WRN helicase inh – inhibitors of human WRN helicase; Potency, µM (titrated, usually from 114 µM), for inactives: top-dose activity change, negative = inhibition, most hits filed as inhibitors; 360,000 compounds, 0.46% hits; WRN helicase unwinding, fluorescent forked duplex, kinetic; note: potency is the fitted concentration of half-maximal effect; % is set by controls: 0 for no effect and ±100 for the full control effect; nearly all actives have a fitted effect of over 55% in size
#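 WRN at 20 nM final preincubated with compound 15 min at room temperature; reaction started with 100 nM fluorophore/quencher forked duplex oligonucleotide and 2 mM ATP final. Unwinding followed kinetically by red fluorescence (ex 525, em 598 nm).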
# PI5P4K alpha inh – inhibitors of human PI5P4K alpha. 330,000 compounds, 1.2% hits. P48426. max response, %. PI5P4Kalpha enzyme, ADP-Glo luminescence, 60 min; hits give low values; active = max response of -50% or lower; inconclusive = between -30% and -50%; inactive = -30% or higher; note: value at the top dose of about 77 µM; % is set by controls: 0 for no effect and ±100 for the full control effect
#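 ADP-Glo luminescence end-point after a 60 min room-temperature kinase reaction. PI5P4Kalpha and substrate in HEPES pH 7.4 buffer with EGTA, 0.1% CHAPS and 5% DMSO; ATP at 5 microM final.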
# The depositor's hits bear a star; ? = inconclusive; · = no result shown; [ ] = remark or other dose. Unless noted, calls come from the whole dose curve; as a rule, active = well fitted curve in the direction sought with a large enough effect; inconclusive = small, poorly fitted or top-dose-only effect, or another doubt; inactive = no such curve, though single readings can be large; an effect the other way counts as inactive or inconclusive.
SMILES,POLK inh,POLH inh,Pol iota inh,Pol beta inh,WRN helicase inh,PI5P4K alpha inh
Cc1ccccc1CS(=O)(=O)CCC(=O)NCCCN1CCN(c2ccccc2F)CC1,-7.1%,-13.7%,5.3%,25.9%,1.4%,-7.5
CN(C)c1ccc(/C=C/c2nc3ccccc3c(=O)n2-c2ccc(C(=O)O)cc2)cc1,?,25.1µM*,?,-0.6%,-5.0%[11.6 µM],2.1
Cc1ccc(CCNC(=O)C2CC(=O)N(CCc3ccc(C)cc3)C2)cc1 (stereo unspecified),-6.7%[60.1 µM],-6.3%,12.6%,10.1%,·,·
Cc1ccc(NC(=O)c2cc(S(=O)(=O)N3CCOCC3)c(Br)s2)cc1,-8.0%,-11.3%,14.4%,?,-6.0%,-8.3
CCOC(=O)c1ccccc1NC(=O)COC(=O)CCC(=O)c1ccccc1,-7.1%,-7.3%,14.3%,-0.9%,-10.3%,12.9
O=C(/C=C/c1ccccc1Cl)c1cccnc1,-0.9%,0.6%,39.8µM*,-4.5%,?,2.0
CCCCN(CC)CCCNC(=O)c1cc2c(-c3ccc(OC)c(OC)c3)nn(C)c2s1,-23.2%,?,?,3.55µM*,-28.5%,0.0
COc1ccc(OC)c(S(=O)(=O)NCCCn2ccnc2)c1,-14.1%,9.1%,16.2%,0.4%,3.6%,3.2
CCS(=O)(=O)N1Cc2ccccc2CC1C(=O)N1CCN(c2ccccc2)CC1 (stereo unspecified),?,15.8µM*,?,35.5µM*,?,?
O=c1cc(CSc2nnc(COc3ccccc3Cl)o2)nc2sccn12,-1.0%,11.2%,-7.6%,35.5µM*,-2.0%,·
O=C(COC(=O)c1cccnc1Cl)NCc1ccco1,-42.4%,?,?,15.8µM*,?,-11.2
O=C1OC(/C(=C\Nc2cc(Cl)ccc2O)[N+](=O)[O-])c2ccccc21 (stereo unspecified),-14.3%,22.4µM*,?,-7.7%,-30.1%,-3.2
O=C(Nc1cccc2ccccc12)c1csc(COCCO)n1,·,·,·,·,-12.8%,4.5
CCN1C(=O)CC(c2ccccc2)CC1=O,6.2%,4.5%,79.4µM*,·,3.0%,-1.1
CC(=O)c1cccc(NC(=O)C(=O)Nc2cccc3ccccc23)c1,-2.3%,-13.7%,140.6%,3.7%,-10.8%,1.5
CC(=O)c1ccc(NS(=O)(=O)c2cccc(S(=O)(=O)c3ccc(Cl)cc3)c2)cc1,?,-4.7%,89.1µM*,4.8%,·,·
Cn1c(=O)oc2cc(S(=O)(=O)Nc3ccc(C(=O)O)cc3)ccc21,-19.4%,89.1µM*,?,?,-3.4%[11.6 µM],-11.1
O=S(=O)(Nc1ccc(Br)cn1)c1ccc2ccccc2c1,-2.4%,12.5%,-2.1%,9.8%,?,8.5
O=C(O)c1ccc(COc2ccc3ccccc3c2)o1,4.1%,1.0%,?,6.9%,1.4%,-2.5
COC(=O)c1nc(NC(=O)c2ccc(Br)cc2)n[nH]1,-12.0%,-2.6%,-3.3%,12.8%,-17.7%,0.0
COc1cc(CCc2ccccc2)c(C(=O)O)c(O)c1CC=C(C)C,-20.9%,-0.4%,-2.0%,·,-16.0%,-15.8
CC(C)C(=O)Nc1ccc(S(=O)(=O)N2CCC(c3nc4ccccc4[nH]3)CC2)cc1,-2.5%,-12.2%,14.1%,·,19.0%,-9.7
COc1ccc(/C=C2/C(=O)N(c3ccccc3)N=C2C)cc1OC,-2.6%,-8.5%,2.51µM*,?,-14.7%[57.1 µM],-1.0
O=C(O)c1cc(=O)c2c3nc4ccccc4oc-3cc(=O)c2[nH]1,10µM*,·,?,·,·,·
Cc1ccnc(NC(=O)CCC(=O)c2cccs2)c1,?,?,20µM*,·,-30.8%,?
SMILES,POLK inh,POLH inh,Pol iota inh,Pol beta inh,WRN helicase inh,PI5P4K alpha inh
COc1cc(N(C)C)ccc1C=c1c2ccccc2n2c1cc(-c1ccccc1)[n+]2C,?,22.4µM*,?,·,20µM*,?
CCOc1ccc(/C=C/C(=O)Nc2sc3c(c2C(=O)OC)CCCC3)cc1,-9.5%,-3.6%,9.5%,-2.6%,·,·
O=C(CSc1n[nH]c(-c2cccnc2)n1)Nc1ccc(Br)cc1,-5.2%,2.4%,15.6%,-1.5%,1.7%,-5.1
Nc1cccc2nc3ccccc3cc12,8.0%,14.1%,-14.7%,8.91µM*,1.7%,0.3
O=C(CCCN1C(=O)/C(=C/c2cccs2)SC1=S)Nc1cc([N+](=O)[O-])ccc1O,-16.2%,-16.6%,29.5%,1.5%,-9.0%,-5.4
O=C1NC(=S)N/C1=C/c1ccc(-c2c(Br)cc([N+](=O)[O-])cc2Br)o1,·,·,·,8.91µM*,·,·
NC(=O)c1cc([N+](=O)[O-])ccc1NCCc1ccccc1,-4.7%,-7.2%,28.1%,14.6%,-11.4%,?
COCc1cc(C)nc(OCC(=O)N/N=C/c2ccc(-c3cc([N+](=O)[O-])ccc3C)o2)c1C#N,-4.0%,?,-7.4%,12.6%,-3.2%,-1.6
CN(C)c1ccc(C=c2c3ccccc3n3c2cc(-c2ccc(Cl)cc2)[n+]3C)cc1,-10.8%,?,?,·,28.2µM*,-57.1*
CCN1CCCC1CNC(=O)c1cc2c(-c3ccc(Cl)cc3)nn(C)c2s1 (stereo unspecified),-19.8%,4.5%,?,35.5µM*,36.9%,-1.6
C=CCn1c(=O)[nH]c2cc(C(=O)N3CCN(c4cc(C)ccc4C)CC3)ccc2c1=O,-4.7%,5.0%,5.7%,7.3%,6.2%,·
CCc1cccc(C)c1NC(=O)C1CCN(S(=O)(=O)c2cccc3nonc23)CC1,?,-0.7%,89.1µM*,?,·,·
COc1cc(OC)cc(C(=O)NNC(=O)CCC(=O)c2cccs2)c1,-9.7%,-5.0%,20.2%,0.0%,-23.8%,-12.6
COC(=O)CSc1nc2c(c(-c3ccco3)c1C#N)CCCC2,-11.4%,?,?,22.4µM*,-28.9%,?
COc1ccc(C(=O)c2ccc(O)cc2)c(O)c1O,2.24µM*,·,·,·,·,·
Fc1ccc(C[n+]2csc3ccccc32)cc1,-11.7%,-10.5%,4.2%,61.5%,56.2µM*,-14.4
CCc1ccc(S(=O)(=O)Nc2ccc(O)c3ccccc23)cc1,-13.4%,2.3%,?,10.8%,1.1%,?
COCCC(=O)N(Cc1ccc2c(c1)OCO2)C(C(=O)NC1CCCCC1)c1ccncc1 (stereo unspecified),-13.2%,-3.4%,6.3%,27.7%,5.5%,1.2
CCOc1ccc(-c2nn(-c3ccccc3)cc2/C=C2\SC(=S)N(C3CCS(=O)(=O)C3)C2=O)cc1 (stereo unspecified),-21.4%,3.7%,14.3%,22.5%,2.2%,·
COc1cc(C2Nc3cccc4cccc(c34)N2)cc(OC)c1O,-6.3%,?,?,44.7µM*,-11.2%[11.6 µM],·
